The values that follow come from PubChem BioAssay.

Experiment [1] is described as follows: P. berghei load reduction in hepatocytes – cell-based, HepG2, luciferase luminescence, HepG2 viability, primary screen (AID 624349; in the data active = parasite load remaining mostly below about 12%, no sharp cut-off; inactive = mostly above about 10%;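 also: 100% = mean of DMSO negative control wells on the same plate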). The following applies: P. berghei liver stage in HepG2, luciferase luminescence, concentration not given here; parasite load remaining: stronger effect = lower value; viability: measured here: HepG2 viability without parasites.
The target of experiment [2] is 6-phosphogluconate dehydrogenase, decarboxylating (Homo sapiens) (UniProt P52209). Put plainly: inhibition of human phosphogluconate dehydrogenase – biochemical, recombinant enzyme, NADPH absorbance, primary screen (AID 1159550;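 active = at least 20% inhibition of 6-phosphogluconate dehydrogenase activity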). The conditions noted are these: recombinant 6PGD, NADPH absorbance 341 nm; at 10 µM; stronger effect = higher value.
6-phosphogluconate dehydrogenase, decarboxylating (Homo sapiens), sequence (P52209 whole entry, looked up): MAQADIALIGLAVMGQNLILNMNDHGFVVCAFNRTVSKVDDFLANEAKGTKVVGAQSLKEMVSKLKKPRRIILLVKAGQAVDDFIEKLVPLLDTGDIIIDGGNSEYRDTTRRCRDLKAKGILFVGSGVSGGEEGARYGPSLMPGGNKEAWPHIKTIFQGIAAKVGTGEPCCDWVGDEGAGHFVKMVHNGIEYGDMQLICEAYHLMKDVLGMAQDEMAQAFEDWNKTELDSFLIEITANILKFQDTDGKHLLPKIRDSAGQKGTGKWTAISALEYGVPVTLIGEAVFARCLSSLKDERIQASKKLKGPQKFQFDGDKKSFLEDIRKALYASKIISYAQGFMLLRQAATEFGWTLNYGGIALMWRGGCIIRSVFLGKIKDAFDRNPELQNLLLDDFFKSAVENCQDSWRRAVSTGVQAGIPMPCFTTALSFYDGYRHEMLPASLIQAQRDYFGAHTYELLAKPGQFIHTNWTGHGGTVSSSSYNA
A short description of experiment [3]: viability loss in pontine glioma line – cell-based, SU-DIPG-XVII, MIPE5.0, CellTiter-Glo, qHTS, dose response (AID 1347060).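 As to AC50: cells exposed to compound for 48 hours before viability readout.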 The conditions noted are these: CellTiter-Glo ATP luminescence.
Experiment [4] is described as follows: viability loss in pontine glioma line – cell-based, SU-DIPG-XIII, MIPE4.0, CellTiter-Glo, qHTS, dose response (AID 1347061; cut-off not given, nearly all actives have AC50 up to about 37 µM;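 also: cells exposed to compound for 48 hours before readout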). The conditions noted are these: CellTiter-Glo ATP luminescence. For orientation: Cellular ATP, detected with luciferase, serves as a proxy for viable cell number.
Experiment [5] in a line: viability loss in pontine glioma line – cell-based, JHH-DIPG-1, MIPE4.0, CellTiter-Glo, qHTS, dose response (AID 1347062; cut-off not given, nearly all actives have AC50 up to about 27 µM;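 also: cells exposed to compound for two days before readout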). The following applies: JHH-DIPG-1 viability, CellTiter-Glo ATP luminescence.
A short description of experiment [6]: viability loss in pontine glioma line – cell-based, SU-DIPG-IV, MIPE4.0, CellTiter-Glo, qHTS, dose response (AID 1347063; cut-off not given, nearly all actives have AC50 up to about 30 µM;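 also: compound exposure lasted 48 hours before the viability readout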). The following applies: CellTiter-Glo ATP luminescence.
The nature of experiment [7]: growth inhibition of DIPG cells – cell-based, MIPE4.0 library, CellTiter-Glo luminescence, qHTS (AID 1347066; cut-off not given, nearly all actives have AC50 up to about 30 µM;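 also: cells exposed to compound for 48 hours before readout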). The following applies: SU-DIPG-VI viability, CellTiter-Glo ATP luminescence.
Experiment [8] can be described thus: JHH-DIPG-1 glioma cell viability, MIPE5.0 library, CellTiter-Glo luminescence, qHTS (AID 1347067).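 Also: cells exposed to compound for 48 hours before readout.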 The following applies: JHH-DIPG-1 glioma viability, CellTiter-Glo ATP luminescence.
The nature of experiment [9]: growth inhibition of DIPG cells – cell-based, MIPE5.0 library, qHTS (AID 1347068; cut-off not given, nearly all actives have IC50 up to about 30 µM). The following applies: SU-DIPG-XXV viability. In general terms: qHTS replaces the single test concentration by a dilution series.
Experiment [10] is described as follows: viability loss with induced miR-34 in A549 – imaging, A549 dox-inducible miR-34, nuclei and caspase counts, primary screen (AID 1347080;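 active = compounds whose cell count with miR-34 switched on is under 0.7 times the count with it off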). The conditions noted are these: A549 miR-34 inducible, Hoechst nuclei count, 48 h.
Experiment [11] can be described thus: MELAS cybrid and Rieske KO viability enhancers – cell-based, MELAS cybrids, Rieske KO mouse fibroblasts, CellTiter-Glo, primary screen (AID 1508586;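 active = mean z-score across replicates of 1.96 or higher in either the MELAS or the Rieske mutant cell line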;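 also: z relative to plate mean and SD of compound and empty wells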). The conditions noted are these: low glucose.
In experiment [12] the target is NAD(+) hydrolase SARM1 (Homo sapiens) (UniProt Q6SZW1). As to the kind of experiment: blocking NAD cleavage by SARM1 SAM-TIR – cell lysate, NAD-Glo luminescence (AID 1508614;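 active = compound whose remaining NAD level is above about 45 nM, limit read from the data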;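 also: higher remaining NAD means stronger inhibition of SARM1 NADase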). The following applies: SAM-TIR HEK293T lysate NADase, at 1 µM, stronger effect = higher value.
NAD(+) hydrolase SARM1 (Homo sapiens), sequence (Q6SZW1 whole entry, looked up, the tested form may be a part): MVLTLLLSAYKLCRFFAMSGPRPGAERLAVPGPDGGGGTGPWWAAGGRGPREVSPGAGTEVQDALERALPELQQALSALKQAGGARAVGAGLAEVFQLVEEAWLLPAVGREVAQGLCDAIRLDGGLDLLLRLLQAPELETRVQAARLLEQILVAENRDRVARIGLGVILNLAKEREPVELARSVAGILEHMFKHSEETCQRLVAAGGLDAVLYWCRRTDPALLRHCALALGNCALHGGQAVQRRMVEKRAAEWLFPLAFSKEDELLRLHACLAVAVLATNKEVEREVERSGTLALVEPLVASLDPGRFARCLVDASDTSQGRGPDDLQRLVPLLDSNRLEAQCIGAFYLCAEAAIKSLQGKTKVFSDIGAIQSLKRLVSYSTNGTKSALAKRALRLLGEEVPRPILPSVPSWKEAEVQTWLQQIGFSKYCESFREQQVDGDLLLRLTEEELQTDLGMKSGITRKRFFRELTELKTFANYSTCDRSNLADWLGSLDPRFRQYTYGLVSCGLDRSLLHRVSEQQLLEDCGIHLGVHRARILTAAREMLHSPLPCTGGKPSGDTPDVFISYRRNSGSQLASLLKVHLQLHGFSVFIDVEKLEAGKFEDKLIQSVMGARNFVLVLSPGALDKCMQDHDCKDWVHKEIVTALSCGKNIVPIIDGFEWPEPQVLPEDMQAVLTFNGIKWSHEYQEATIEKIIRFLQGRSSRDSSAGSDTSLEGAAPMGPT
The target of experiment [13] is Mitogen-activated protein kinase 7 (Homo sapiens) (UniProt Q13164). As to the kind of experiment: Gal4-ERK5 driven luciferase induction – cell-based, HTS, primary screen (AID 1508626;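 active = luciferase signal above three times the same-plate solvent-only control wells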;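 also: luciferase driven by Gal4-ERK5 fusion binding five Gal4 sites before minimal TATA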). The following applies: HeLa Gal4-ERK5 transactivation, 18 h, at 5 µM, stronger effect = higher value.
Mitogen-activated protein kinase 7 (Homo sapiens), sequence (Q13164 whole entry, looked up, the tested form may be a part): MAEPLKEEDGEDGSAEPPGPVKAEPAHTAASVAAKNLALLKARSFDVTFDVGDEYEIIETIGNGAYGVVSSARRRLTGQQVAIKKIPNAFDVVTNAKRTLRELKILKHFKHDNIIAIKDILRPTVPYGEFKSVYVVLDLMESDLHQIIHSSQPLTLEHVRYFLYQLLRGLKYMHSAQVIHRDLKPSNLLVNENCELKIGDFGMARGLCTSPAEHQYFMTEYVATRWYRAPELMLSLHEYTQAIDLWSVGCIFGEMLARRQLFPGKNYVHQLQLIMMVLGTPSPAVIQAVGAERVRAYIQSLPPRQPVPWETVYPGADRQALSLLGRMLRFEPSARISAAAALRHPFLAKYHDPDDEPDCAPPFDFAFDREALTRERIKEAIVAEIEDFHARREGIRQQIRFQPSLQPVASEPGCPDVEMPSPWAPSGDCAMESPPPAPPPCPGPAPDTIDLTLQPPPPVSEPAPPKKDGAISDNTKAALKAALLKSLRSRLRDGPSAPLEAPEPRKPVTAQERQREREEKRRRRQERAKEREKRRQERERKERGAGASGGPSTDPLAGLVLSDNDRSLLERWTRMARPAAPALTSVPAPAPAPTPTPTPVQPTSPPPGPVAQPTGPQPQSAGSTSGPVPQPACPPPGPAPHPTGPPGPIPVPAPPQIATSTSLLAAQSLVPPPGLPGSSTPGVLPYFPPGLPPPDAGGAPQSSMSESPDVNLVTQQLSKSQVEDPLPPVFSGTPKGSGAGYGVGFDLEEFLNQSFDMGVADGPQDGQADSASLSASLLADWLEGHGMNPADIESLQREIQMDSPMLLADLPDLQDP
A short description of experiment [14]: viability loss in pontine glioma line – cell-based, SU-DIPG-XIII, MIPE5.0, CellTiter-Glo, qHTS, dose response (AID 1347064; cut-off not given, nearly all actives have AC50 up to about 23 µM;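 as to AC50: cells exposed to compound for 48 hours before the viability read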). The following applies: CellTiter-Glo ATP luminescence.
Experiment [15] is described as follows: viability loss in pontine glioma line – cell-based, SU-DIPG-XXV, MIPE5.0, CellTiter-Glo, qHTS, dose response (AID 1347065).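 Also: cells exposed to compound for 48 hours before ATP readout.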 The conditions noted are these: CellTiter-Glo ATP luminescence.
Experiment [16] is described as follows: galactose survival enhancers in mitochondrial complex I cybrids – cell-based, galactose medium, ATP luminescence, primary screen (AID 1645843;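 active = z-score of at least 1.8 in each of two replicates, scored against plate mean and spread of sample wells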;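 also: positive z means more ATP and so rescue of galactose-driven cybrid death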). The conditions noted are these: complex I mutant cybrid cells, 72 h, stronger effect = higher value.
Experiment [17] relates to Aerobactin synthetase IucA (Klebsiella pneumoniae). As to the kind of experiment: inhibition of K. pneumoniae IucA enzyme – biochemical, Tocris library, absorbance (AID 1345561; call rule not given here;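 also: 100% = enzyme without compound and 0% = no enzyme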). The conditions noted are these: purified IucA enzyme assay, absorbance (OD) read-out; stronger effect = lower value;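 tested at 8 µM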.
Experiment [18] can be described thus: compounds altering circadian rhythm period length – cell-based, LOPAC library, luminescence reporter (AID 2774; call rule not given here;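 also: values are relative to mean of DMSO wells on each plate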). The following applies: circadian reporter cells, at 7 µM, actives lie on both sides.
The mark [19] stands for this setting: stronger effect = lower value, cell number ratio, induced over uninduced.
The mark [20] stands for this setting: measured here: relative caspase fold change +Dox/-Dox.
Setting [21] is: measured here: total cells with miR-34 induction, stronger effect = lower value.
[22] abbreviates: measured here: total cells without miR-34 induction.
Where [23] appears, read: MELAS cybrid survival, CellTiter-Glo 48 h, stronger effect = higher value.
The mark [24] stands for this setting: Rieske KO mouse fibroblast survival, CellTiter-Glo 72 h.

Values joined by “and” are separate entries in the source; they are usually repeats but may differ in a detail not shown here. Equal entries are not always repeated. Inconclusive results are not listed. Active and inactive are the calls of the source. Unless noted, the limit is not given here; nearly all actives have AC50 up to about 26 µM.

By viability is commonly meant a read-out of living cells in per cent, often relative to untreated cells. As usually defined, the inhibition is the change of the read-out against control, counted positive when it falls. One may read the AC50 as the concentration at which the activity in the assay is half-maximal. Consider `C[C@@H]1[C@H](O)[C@@H](C)/C=C/C=C/C=C/C=C/C=C/C=C/C=C/[C@H](O[C@@H]2O[C@H](C)[C@@H](O)[C@H](N)[C@@H]2O)C[C@@H]2O[C@](O)(C[C@@H](O)C[C@@H](O)[C@H](O)CC[C@@H](O)C[C@@H](O)CC(=O)O[C@H]1C)C[C@H](O)[C@H]2C(=O)O`, for which the parasite load remaining in [1] was 70.3% (inactive). The viability in experiment [1] worked out at 129%. Moreover, in experiment [2], the inhibition is -10.9% (inactive). The outcome in [3], in experiment [7], in experiment [8] and in [9] was inactive. The values for the AC50 in experiment [4], in experiment [5] and in [6] were 0.833 µM (active), 1.32 µM (active) and 6.62 µM (active), respectively. Besides, the fold change in [10] (setting [19]) is 0.894 (inactive); in experiment [10] (setting [20]), 1.05. The results for the cell count in experiment [10] (setting [21]) and in experiment [10] (setting [22]) were 7670 and 8570, respectively. Moreover, the z-score in experiment [11] (setting [23]) is -0.838 (inactive); in [11] (setting [24]) it was -0.728. In addition, the remaining NAD in experiment [12] was 10 nM (inactive). For the same compound, the luciferase signal in experiment [13] is 92 AU (inactive).
On to `CCC[C@@H]1C[C@@H](C(=O)N[C@@H]([C@H]2O[C@H](SC)[C@H](O)[C@@H](O)[C@H]2O)[C@H](C)Cl)N(C)C1`, for which the parasite load remaining in [1] was 69.6% (inactive) and 41% (inactive). Besides, the viability in experiment [1] was 232% and 102%. For the same compound, in experiment [2], the inhibition was 8.56% (inactive). Also, the compound was called inactive in experiment [3], in experiment [14], in [15], in [8] and in experiment [9]. The fold change in [10] (setting [19]) is 0.93 (inactive) and 0.912 (inactive); in experiment [10] (setting [20]), 1.22 and 1. Further, the cell count in experiment [10] (setting [21]) is 9830 and 9930; in experiment [10] (setting [22]) it was 10600 and 10900. The z-score in experiment [11] (setting [23]) is -0.831 (inactive) and -0.519 (inactive); in experiment [11] (setting [24]), -0.0935 and -0.00307; in experiment [16], -0.225 (inactive) and 0.615 (inactive). Also, the remaining NAD in [12] is 10 nM (inactive). For the same compound, the luciferase signal in experiment [13] was 136 AU (inactive).
As usually defined, the remaining activity is the signal under treatment as a percentage of the control signal. As to `COc1cc2c(c(OC)c1OC)-c1ccc(OC)c(=O)cc1C(NC(C)=O)CC2` (stereo unspecified), the inhibition in experiment [2] was -26.1% (inactive). For the same compound, the remaining activity in [17] was 109% (inactive). Besides, the figures for the fold change in experiment [10] (setting [19]) and in experiment [10] (setting [20]) were 0.969 (inactive) and 1.26, respectively. The results for the cell count in experiment [10] (setting [21]) and in experiment [10] (setting [22]) were 1510 and 1550, respectively. Moreover, in [16], the z-score is -0.44 (inactive).
As to `CC[C@@]1(O)C[C@H](O[C@H]2C[C@H](N(C)C)[C@H](O[C@H]3C[C@H](O)[C@H](O[C@H]4CCC(=O)[C@H](C)O4)[C@H](C)O3)[C@H](C)O2)c2c(cc3c(c2O)C(=O)c2c(O)cccc2C3=O)[C@H]1C(=O)OC`, the parasite load remaining in experiment [1] is -0.835% (inactive). Moreover, the viability in [1] was 14.5%. Moreover, in [2], the inhibition is 13.5% (inactive). In addition, the AC50 is 14.8 µM (active) in experiment [3]; 0.332 µM (active) in experiment [5]; 0.469 µM (active) in experiment [6]; 16.6 µM (active) in experiment [14]; 14.8 µM (active) in experiment [15]; 11.8 µM (active) in experiment [8]. For the same compound, the fold change in [10] (setting [19]) is 1.94 (inactive); in experiment [10] (setting [20]), 0.972. Also, the cell count in experiment [10] (setting [21]) is 1190; in experiment [10] (setting [22]) it was 612. In addition, the z-score in experiment [11] (setting [23]) was 0.116; in experiment [11] (setting [24]) it was 2.56; in experiment [16], -1.88 (inactive).
With `O=C(O)c1cc(=O)c2ccc(Cl)cc2[nH]1`, the period change in experiment [18] is -0.105 h (inactive). In addition, in experiment [2], the inhibition was 15.5% (inactive). The remaining activity in experiment [17] is 104% (inactive). Moreover, the fold change in [10] (setting [19]) was 0.965 (inactive); in experiment [10] (setting [20]) it was 1.21. Moreover, the cell count in experiment [10] (setting [21]) worked out at 8410; in [10] (setting [22]), 8710. Besides, in [16], the z-score is -0.2 (inactive).
